Assay results as given in PubChem BioAssay (EPA / NIEHS).
Where “and” joins values, the source holds several entries; their conditions need not be identical. Equal values may be shown once. Records with an inconclusive call do not appear. The source holds several records for some structures; these can differ, active in one and inactive in another. Calls of active or inactive are those of the source. How the source made its calls, unless noted: active means hit-call score of the fitted dose curve at least 0.9, where 1 is the maximum; inactive means score below 0.9.

Experiments:
[1] = target: human Vitamin D Receptor (VDR), VDR (gene 7421) (UniProt P11473); experiment: ATG_VDR_TRANS: Attagene TRANS-FACTORIAL HepG2 Assay for human Vitamin D Receptor (VDR) (AID 2283022; active means hit-call score of the fitted dose curve at least 0.9, where 1 is the maximum)
How it was run: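 Multiplexed TRANS reporter in HepG2; 24 h treatment; reporter mRNA by RT-PCR plus capillary electrophoresis; upregulation scored relative to DMSO.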

[2] = read-out: Monokine induced gamma interferon (MIG), CXCL9 (gene 4283); experiment: BSK_3C_MIG: BioMAP Diversity Plus: 3C Assay for Monokine induced gamma interferon (MIG) Biomarker Activity (AID 2283021); conditions: primary human endothelial cells (HUVEC); actives raise or lower the signal
How it was run: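 ELISA measurement of MIG in human umbilical vein endothelial cells 24 h after treatment. Cytotoxicity tracked by SRB staining in parallel cultures; gain or loss of signal fitted relative to DMSO.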

[3] = BSK_3C_SRB: Viability Assessment in the BioMAP Diversity Plus: 3C Assay (AID 2283023); conditions: primary human endothelial cells (HUVEC);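 further: fitted both ways against DMSO so a hit may be signal rise or drop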
How it was run: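 Overt cytotoxicity is gauged in parallel confluent HUVEC cultures by SRB total-protein staining at the time of biomarker measurement, 24 h after dosing. Gain or loss of signal is fitted versus DMSO.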

[4] = read-out: Pselectin, SELP (gene 6403); experiment: BSK_4H_Pselectin: BioMAP Diversity Plus: 4H Assay for Pselectin Biomarker Activity (AID 2283026); conditions: primary human endothelial cells (HUVEC); actives raise or lower the signal
How it was run: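 ELISA of surface P-selectin on HUVEC, 24 h after dosing, with parallel SRB staining (0.1% after 10% TCA fixation, 560 nm) for overt cytotoxicity. Activity fitted in both directions relative to DMSO.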

[5] = BSK_4H_SRB: Viability Assessment in the BioMAP Diversity Plus: 4H Assay (AID 2283027); conditions: primary human endothelial cells (HUVEC);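 further: cells exposed to compound for 24 h before staining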;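 on AC50: curves fitted both ways versus DMSO so AC50 may be loss or gain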
How it was run: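 HUVEC, 24 h post-dose; 10% TCA fix, 0.1% SRB stain, A560 nm. Total protein = overt cytotoxicity, parallel to biomarker read. Bidirectional fit vs DMSO baseline.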

[6] = BSK_BE3C_SRB: Viability Assessment in the BioMAP Diversity Plus: BE3C Assay (AID 2283028); conditions: primary human bronchial epithelial cells
How it was run: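 SRB total-protein staining (0.1%, after TCA fixation) of chemically dosed human bronchial epithelial primary cells at 24 h; DMSO serves as the negative control for bidirectional curve fitting.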

[7] = read-out: Urokinase-type plasminogen activator receptor (uPAR), PLAUR (gene 5329); experiment: BSK_4H_uPAR: BioMAP Diversity Plus: 4H Assay for Urokinase-type plasminogen activator receptor (uPAR) Biomarker Activity (AID 2283030); conditions: primary human endothelial cells (HUVEC); actives raise or lower the signal
How it was run: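 Endpoint derived via bidirectional curve fitting against DMSO baseline; readout was ELISA detection of uPAR on umbilical vein endothelial cells at 24 h post-treatment, with SRB-stained parallel cultures assessing cytotoxicity.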

[8] = read-out: Vascular endothelial growth factor receptor 2 (Homo sapiens) (UniProt P35968); experiment: BSK_4H_VEGFRII: BioMAP Diversity Plus: 4H Assay for Vascular endothelial growth factor receptor 2 (VEGFR2) Biomarker Activity (AID 2283031); conditions: primary human endothelial cells (HUVEC); actives raise or lower the signal
How it was run: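 In this multiplexed HUVEC system, biomarker ELISA was performed after 24 h chemical exposure. Parallel SRB staining (TCA fixation, 560 nm) tracked cytotoxicity; DMSO served as baseline.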

[9] = read-out: Human Leukocyte Antigen - DR isotype (HLADR), HLA-DRA (gene 3122); experiment: BSK_BE3C_HLADR: BioMAP Diversity Plus: BE3C Assay for Human Leukocyte Antigen - DR isotype (HLADR) Biomarker Activity (AID 2283032); conditions: primary human bronchial epithelial cells; actives raise or lower the signal
How it was run: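 Cell-surface HLA-DR ELISA readout at 24 h after dosing in the BE3C primary human lung bronchial epithelial system; gain or loss of signal against DMSO, with parallel sulforhodamine B staining of total protein for overt cytotoxicity.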

[10] = read-out: Vascular cell adhesion molecule 1 (VCAM1), VCAM1 (gene 7412); experiment: BSK_4H_VCAM1: BioMAP Diversity Plus: 4H Assay for Vascular cell adhesion molecule 1 (VCAM1) Biomarker Activity (AID 2283033); conditions: primary human endothelial cells (HUVEC); actives raise or lower the signal
How it was run: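 VCAM-1 ELISA read 24 h after chemical dosing of HUVEC in the BioMAP 4H system, with gain or loss of signal fitted relative to DMSO. Parallel SRB staining (560 nm) checked overt cytotoxicity.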

[11] = read-out: Interferon-gamma inducible Protein 10 (IP10), CXCL10 (gene 3627); experiment: BSK_BE3C_IP10: BioMAP Diversity Plus: BE3C Assay for Interferon-gamma inducible Protein 10 (IP10) Biomarker Activity (AID 2283034); conditions: primary human bronchial epithelial cells; actives raise or lower the signal
How it was run: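 IP-10 quantified by ELISA in human primary bronchial epithelial cell cultures at 24 hours post-dosing. Gain or loss of signal fitted relative to DMSO; parallel SRB staining assessed overt cytotoxicity.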

[12] = read-out: Monokine induced gamma interferon (MIG), CXCL9 (gene 4283); experiment: BSK_BE3C_MIG: BioMAP Diversity Plus: BE3C Assay for Monokine induced gamma interferon (MIG) Biomarker Activity (AID 2283035); conditions: primary human bronchial epithelial cells; actives raise or lower the signal;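 further: MIG protein measured by ELISA in BE3C cultures after 24 h of dosing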
How it was run: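 Dose cells (human primary bronchial epithelial), incubate 24 h, quantify MIG by ELISA, then fit concentration–response in both directions relative to DMSO control.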

[13] = read-out: Plasminogen activator inhibitor-1 (PAI1), SERPINE1 (gene 5054); experiment: BSK_BE3C_PAI1: BioMAP Diversity Plus: BE3C Assay for Plasminogen activator inhibitor-1 (PAI1) Biomarker Activity (AID 2283037); conditions: primary human bronchial epithelial cells; actives raise or lower the signal
How it was run: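 PAI-1 was measured by ELISA in human primary bronchial epithelial cultures 24 h after chemical dosing, with cytotoxicity checked by SRB total-protein staining in parallel cultures. Activity was fitted in both directions relative to DMSO.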

[14] = read-out: urokinase plasminogen activator (uPA), PLAU (gene 5328); experiment: BSK_BE3C_uPA: BioMAP Diversity Plus: BE3C Assay for urokinase plasminogen activator (uPA) Biomarker Activity (AID 2283038); conditions: primary human bronchial epithelial cells; actives raise or lower the signal;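 further: uPA protein level quantified by ELISA in cell cultures; uPA read one day after compound addition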
How it was run: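 Using confluent primary human lung bronchial epithelial cultures, we dosed chemicals, waited 24 h, then ran a uPA ELISA, fitting bidirectionally against DMSO.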

[15] = read-out: Urokinase-type plasminogen activator receptor (uPAR), PLAUR (gene 5329); experiment: BSK_BE3C_uPAR: BioMAP Diversity Plus: BE3C Assay for Urokinase-type plasminogen activator receptor (uPAR) Biomarker Activity (AID 2283039); conditions: primary human bronchial epithelial cells; actives raise or lower the signal
How it was run: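 uPAR levels were measured by ELISA after 24 h compound treatment of primary human bronchial epithelial cells, fitted in both directions relative to DMSO. Parallel SRB staining served as the cytotoxicity read-out.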

[16] = read-out: Interleukin-6 (IL6), IL6 (gene 3569); experiment: BSK_CASM3C_IL6: BioMAP Diversity Plus: CASM3C Assay for Interleukin-6 (IL6) Biomarker Activity for (AID 2283040); conditions: primary human coronary artery smooth muscle cells; actives raise or lower the signal
[17] = BSK_3C_Vis: BioMAP Diversity Plus: 3C Assay for Morphology Visualization (AID 2283025); conditions: primary human endothelial cells (HUVEC);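 further: fitted both ways so gain or loss versus DMSO counts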;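 on AC50: light microscopy image of cell morphology used as background control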
How it was run: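 Light-microscopy visualization of HUVEC cultures at 24 h post-treatment, with DMSO as baseline for bidirectional fitting.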

[18] = read-out: Transforming growth factor beta 1 (TGFb1), TGFB1 (gene 7040); experiment: BSK_BE3C_TGFb1: BioMAP Diversity Plus: BE3C Assay for Transforming growth factor beta 1 (TGFb1) Biomarker Activity (AID 2283036;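 further: TGF-b1 protein level measured by ELISA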); conditions: primary human bronchial epithelial cells; actives raise or lower the signal
How it was run: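 ELISA readout of TGF-b1 from human lung bronchial epithelial primary cells, taken 24 h post-treatment. Gain or loss of signal fitted relative to DMSO baseline, with parallel SRB staining for overt cytotoxicity.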

[19] = read-out: Thrombomodulin, THBD (gene 7056); experiment: BSK_3C_Thrombomodulin: BioMAP Diversity Plus: 3C Assay for Thrombomodulin Biomarker Activity (AID 2283029); conditions: primary human endothelial cells (HUVEC); actives raise or lower the signal
How it was run: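 ELISA measurement of thrombomodulin on HUVEC surface 24 h after chemical dosing; activity fitted in both directions relative to DMSO vehicle.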

Measured: AC50

Chain of human Vitamin D Receptor (VDR), VDR (gene 7421) (P11473 whole entry, looked up): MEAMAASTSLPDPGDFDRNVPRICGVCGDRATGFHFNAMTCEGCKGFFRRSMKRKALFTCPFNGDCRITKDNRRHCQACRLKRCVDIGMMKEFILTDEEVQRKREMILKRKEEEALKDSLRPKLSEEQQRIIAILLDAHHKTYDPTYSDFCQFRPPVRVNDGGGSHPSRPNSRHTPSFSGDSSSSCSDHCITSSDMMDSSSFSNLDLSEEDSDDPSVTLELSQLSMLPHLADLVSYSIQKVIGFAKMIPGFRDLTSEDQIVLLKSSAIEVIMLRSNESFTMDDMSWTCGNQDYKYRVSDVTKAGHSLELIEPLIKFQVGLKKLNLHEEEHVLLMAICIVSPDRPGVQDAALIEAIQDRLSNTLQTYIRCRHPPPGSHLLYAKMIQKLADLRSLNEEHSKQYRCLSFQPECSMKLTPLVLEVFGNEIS

CC(=O)OCCOC(C)=O
inactive: [1]

O=c1oc(=O)c2cc3c(=O)oc(=O)c3cc12
inactive: [1]

COC(C(=O)O)c1ccccc1 (stereo not given)
inactive: [1]

CN(C)c1ccc(O)c2c1C[C@H]1C[C@H]3[C@H](N(C)C)C(=O)C(C(N)=O)=C(O)[C@@]3(O)C(=O)C1=C2O
inactive: [1]

OC1OC[C@@H](O)[C@H](O)[C@H]1O (stereo not given in full)
not listed: [1] | [17] | [18] | [19]
inactive: all other assays above

CCN(CC)c1ccc(C(=C2C=CC(=[N+](CC)CC)C=C2)c2ccc(S(=O)(=O)O)cc2S(=O)(=O)[O-])cc1
inactive: [1]

CC(=O)c1c(C)cc(C(C)(C)C)cc1C
inactive: [1]

CCCCCCCCCC=O
active: [9] 20 µM | [11] 20 µM
not listed: [1] | [19]
inactive: all other assays above

CC(C)c1cccc(O)c1
inactive: [1]

Cc1cc(C2(c3cc(C)c(O)cc3C)OS(=O)(=O)c3ccccc32)c(C)cc1O
not listed: [1] | [17] | [18]
inactive: all other assays above

Cc1c(N(C)C)c(=O)n(-c2ccccc2)n1C
inactive: [1]

O=P(c1ccccc1)(c1ccccc1)c1ccccc1
not listed: [1] | [19]
inactive: all other assays above

C=CC(=O)OCC(O)COc1ccccc1 (stereo not given)
inactive: [1]

CC(C)=CCC/C(C)=C/COC=O
inactive: [1]

C=C(C)C(=O)NCCCN(C)C
inactive: [1]

COc1cccc(OC)c1
inactive: [1]

CC(=O)OCCC(C)CC(C)(C)C (stereo not given)
not listed: [1] | [17] | [18]
inactive: all other assays above

O=C(O)c1cn(-c2ccc(F)cc2)c2cc(N3CCNCC3)c(F)cc2c1=O
not listed: [1] | [19]
inactive: all other assays above

NCCNCCN
not listed: [1] | [17] | [18]
inactive: all other assays above

O=[N+]([O-])c1ccc(Nc2ccc(Nc3ccccc3)c(S(=O)(=O)O)c2)c([N+](=O)[O-])c1
inactive: [1]

C#C[C@]1(O)CC[C@H]2[C@@H]3CCC4=Cc5oncc5C[C@]4(C)[C@H]3CC[C@@]21C
active: [3] 3.97 µM | [17] 37.5 µM | [4] 35.2 µM | [5] 7.33 µM | [7] 3.97 µM | [10] 30.1 µM | [11] 31.2 µM
not listed: [1] | [19]
inactive: all other assays above

Nc1nc2ccc([N+](=O)[O-])cc2s1
inactive: [1]

CC(C)CCCCCCCOC(=O)c1ccc(C(=O)OCCCCCCCC(C)C)c(C(=O)OCCCCCCCC(C)C)c1
inactive: [1]

Nc1ccc(F)c([N+](=O)[O-])c1
inactive: [1]

CC(=O)Nc1ccc(C)cc1C
inactive: [1]

CCCCCCCCCCCCCCCC(=O)O
inactive: [1]

CN(CCOc1ccc(CC2SC(=O)NC2=O)cc1)c1ccccn1 (stereo not given)
active: [4] 1.12 µM | [7] 11.6 µM | [9] 20 µM | [10] 8.46 µM | [11] 11 µM | [13] 0.21 µM | [15] 3.97 µM
not listed: [1] | [19]
inactive: all other assays above

CC(CCO)CCc1ccccc1 (stereo not given)
inactive: [1]

CC(=O)[C@H]1CC[C@H]2[C@@H]3CC=C4C[C@@H](O)CC[C@]4(C)[C@H]3CC[C@]12C
active: [3] 11.1 µM and 7.02 µM
not listed: [1] | [17] | [18] | [19]
inactive: all other assays above

CC(C)C[C@H]1C(=O)N2CCC[C@H]2[C@]2(O)O[C@](NC(=O)[C@@H]3C=C4c5cccc6[nH]c(Br)c(c56)C[C@H]4N(C)C3)(C(C)C)C(=O)N12
inactive: [1]

COc1ccc(NC(=O)CC(C)=O)cc1
inactive: [1]

O=C1CCc2ccccc2O1
inactive: [1]

CCc1c(C)cc(N)c(CC)c1N
not listed: [1] | [19]
inactive: all other assays above

Nc1cc([N+](=O)[O-])ccc1O
inactive: [2] | [3] | [4] | [5] | [6] | [7] | [8] | [9] | [10] | [11] | [12] | [13] | [14] | [15] | [16]
active: [13] 11.8 µM

CCCCCCCCCCCCCCCC(=O)OC[C@H](O)[C@H]1OC(=O)C(O)=C1O
inactive: [1]

CC(=O)OCc1ccc2c(c1)OCO2
inactive: [1]
